Screening results as filed in PubChem.
PfHsp90 yeast 2: reduces growth (ATP signal) of yeast expressing P. falciparum Hsp90 | S. cerevisiae expressing PfHsp90, BacTiter-Glo ATP, 48 h; yeast lacking PDR1 and PDR3 efflux regulators | hit rate 0.32% among 310,000 | AID 504621 | inhibition, % at 9.4 µM;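 active = every replicate shows inhibition above about 80%, whatever the replicate mean, limit read from the data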;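 also: 0% = DMSO neutral controls and 100% = 20 µM radicicol positive controls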
tim23-1 inh: tim23-1 yeast growth inhibition | hit rate 1.3% among 330,000 | inhibition, % at 20 µM | S. cerevisiae tim23-1 growth, BacTiter-Glo luminescence, 24 h;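 active = growth inhibition of the mutant yeast at or above 50%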;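 also: temperature-sensitive mutant grown at 25 °C; plate controls were DMSO-treated mutant yeast for no effect and medium wells lacking yeast for full effect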
SKKanGAS inh: inhibitors of SKKanGAS S. pyogenes growth in kanamycin (SK-promoter or general growth effect). hit rate 1.3% among 300,000. AID 1662. inhibition, % at 7.5 µM. BacTiter-Glo, 6 h;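 active = mean replicate score, as percent of positive control median, at least 50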;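 also: strain carries kanamycin resistance gene driven by streptokinase promoter and grows in 40 µg/ml kanamycin; loss of luminescence reflects streptokinase promoter inhibition or plain growth inhibition; 0% = median of DMSO wells and 100% = positive control at its reference dose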
TIM10 inh: inhibits growth of TIM10 yeast strain; S. cerevisiae TIM10 strain growth, BacTiter-Glo luminescence, 24 h; inhibition, % at 10 µM; hit rate 1.4% among 330,000; AID 463195;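 active = inhibition of 40% or more at the single tested concentration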;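 also: wild-type TIM10 isogenic control strain grown at permissive 25 °C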
tim10-1 inh: tim10-1 yeast growth inhibition; hit rate 2.2% among 330,000; S. cerevisiae tim10-1 ts strain growth, BacTiter-Glo, 24 h; inhibition, % at 20 µM;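 active = inhibition of at least 40%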;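 also: mutant grown at 25 °C; 0% = DMSO wells with yeast and 100% = wells holding no yeast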
ATG4B inh: inhibitors of human ATG4B cysteine protease; Q9Y4P1; ATG4B cleavage of LC3-PLA2, NBD-HPC fluorescence, 1 h; inhibition, % at 8.33 µM; hit rate 0.51% among 340,000; in the data active = inhibition above about 40%
Target sequence (Q9Y4P1 whole entry, looked up): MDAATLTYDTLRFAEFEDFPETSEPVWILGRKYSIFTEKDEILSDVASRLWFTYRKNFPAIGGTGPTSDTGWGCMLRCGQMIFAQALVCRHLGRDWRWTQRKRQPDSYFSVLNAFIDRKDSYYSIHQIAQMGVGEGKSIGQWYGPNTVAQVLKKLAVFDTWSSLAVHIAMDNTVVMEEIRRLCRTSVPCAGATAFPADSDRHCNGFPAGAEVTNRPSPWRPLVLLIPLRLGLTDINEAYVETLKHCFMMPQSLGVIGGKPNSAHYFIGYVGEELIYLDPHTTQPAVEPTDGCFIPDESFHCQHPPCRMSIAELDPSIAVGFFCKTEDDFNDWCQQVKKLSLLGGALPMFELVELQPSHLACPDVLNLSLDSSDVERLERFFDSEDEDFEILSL
The depositor's hits bear a star. An excerpt weighted towards active compounds, which were near 4.7% of everything screened.

What do the screens show for `O=C(NC(=S)N1CCN(c2c(Cl)cccc2[N+](=O)[O-])CC1)c1cccs1`?
PfHsp90 yeast 2: -19; tim23-1 inh: 23; SKKanGAS inh: 76*; TIM10 inh: 35; tim10-1 inh: 24; ATG4B inh: 18

How did COc1ccc2nc(Nc3nc4cc5c(cc4s3)OCO5)sc2c1 do in these assays?
PfHsp90 yeast 2: -6; tim23-1 inh: 35; SKKanGAS inh: 84*; TIM10 inh: 14; tim10-1 inh: 11; ATG4B inh: -6

Results for NC(=O)c1cccc2ccccc12 ?
PfHsp90 yeast 2: -26; tim23-1 inh: -1; SKKanGAS inh: -12; TIM10 inh: 2; tim10-1 inh: 1; ATG4B inh: -9

How did CCCNC(=O)c1onc(CSc2ccc(Cl)cc2)c1C(=O)NCC1CC1 do in these assays?
PfHsp90 yeast 2: 6; tim23-1 inh: 21; SKKanGAS inh: 9; TIM10 inh: 2; tim10-1 inh: 8; ATG4B inh: -10

How did CCOC(=O)CN1C(=O)C(O)(CC(=O)c2ccc3c(c2)CCCC3)c2ccccc21 (stereo not given) do in these assays?
PfHsp90 yeast 2: 8; tim23-1 inh: 14; SKKanGAS inh: 2; TIM10 inh: 10; tim10-1 inh: 38; ATG4B inh: -10

How did COc1ccc(/C=C/C(=O)NC(=S)N2CCN(c3ccccc3OC)CC2)cc1 do in these assays?
PfHsp90 yeast 2: -11; tim23-1 inh: 7; SKKanGAS inh: 59*; TIM10 inh: 9; tim10-1 inh: 14; ATG4B inh: 6

How did CC(C)c1ccc(NS(=O)(=O)c2ccc(Cl)nc2)cc1 do in these assays?
PfHsp90 yeast 2: -13; tim23-1 inh: 22; SKKanGAS inh: -1; TIM10 inh: 17; tim10-1 inh: 4; ATG4B inh: 0

How did CCOCCCn1c(=S)[nH]c2cc(C(=O)N3CCN(C)CC3)ccc2c1=O do in these assays?
PfHsp90 yeast 2: -6; tim23-1 inh: -2; SKKanGAS inh: 2; TIM10 inh: -13; tim10-1 inh: 8; ATG4B inh: -3

How did O=C(Nc1ncccn1)c1cccc(F)c1 do in these assays?
PfHsp90 yeast 2: -8; tim23-1 inh: 12; SKKanGAS inh: -3; TIM10 inh: -3; tim10-1 inh: 13; ATG4B inh: -5

What do the screens show for `O=C1C2=C(NC(=S)NC2c2ccc(Cl)cc2)NC(c2ccc(Cl)cc2)N1c1ccc(Cl)cc1` (stereo not given)?
PfHsp90 yeast 2: -39; tim23-1 inh: 45; SKKanGAS inh: 105*; TIM10 inh: 35; tim10-1 inh: 34; ATG4B inh: 12

Results for O=c1c2ccccc2c(-c2ccccc2)nn1Cc1c(Cl)cccc1Cl ?
PfHsp90 yeast 2: -54; tim23-1 inh: 10; SKKanGAS inh: 75*; TIM10 inh: -1; tim10-1 inh: 23; ATG4B inh: 9

What do the screens show for `Brc1ccc(N=NNc2ccccc2)cc1`?
PfHsp90 yeast 2: -10; tim23-1 inh: 33; SKKanGAS inh: 18; TIM10 inh: 15; tim10-1 inh: 31; ATG4B inh: 7

Results for COc1cccc(-c2cc(C(F)(F)F)nc(N3CCC(C)CC3)n2)c1 ?
PfHsp90 yeast 2: 14; tim23-1 inh: 9; SKKanGAS inh: 68*; TIM10 inh: -7; tim10-1 inh: 5; ATG4B inh: -10

Results for Cc1ccc(C(=O)Nc2ccc3c(c2)OCO3)o1 ?
PfHsp90 yeast 2: 2; tim23-1 inh: 6; SKKanGAS inh: 11; TIM10 inh: -10; tim10-1 inh: 7; ATG4B inh: 7

What do the screens show for `COc1ccc(C(=O)NC(=S)NNC(=O)Cc2cccs2)cc1`?
PfHsp90 yeast 2: -30; tim23-1 inh: -23; SKKanGAS inh: 18; TIM10 inh: -1; tim10-1 inh: 22; ATG4B inh: -4

What do the screens show for `CN(C(=O)COC(=O)COc1ccc2c(c1)CCC2)c1c(N)n(Cc2ccccc2)c(=O)[nH]c1=O`?
PfHsp90 yeast 2: 1; tim23-1 inh: 13; SKKanGAS inh: -3; TIM10 inh: 4; tim10-1 inh: 11; ATG4B inh: -3

Results for COc1ccc(-c2sc3ccccc3c2/C=C/c2ccncc2)cc1 ?
PfHsp90 yeast 2: 106*; tim23-1 inh: -45; TIM10 inh: -71; tim10-1 inh: -110; ATG4B inh: -5

What do the screens show for `COC(=O)c1c(NC(NC(=O)C(C)(C)C)C(Cl)(Cl)Cl)sc2c1CCC2` (stereo not given)?
PfHsp90 yeast 2: -8; tim23-1 inh: 26; SKKanGAS inh: 59*; TIM10 inh: 31; tim10-1 inh: 36; ATG4B inh: 1

How did O=C(/C=C/c1ccccc1)NC(=S)NNC(=O)c1cnccn1 do in these assays?
PfHsp90 yeast 2: 109*; tim23-1 inh: 33; SKKanGAS inh: 64*; TIM10 inh: -4; tim10-1 inh: 9; ATG4B inh: -3

What do the screens show for `CCc1sc(N(C(=O)Cc2ccccc2)c2ccc(F)cc2)nc1-c1ccccc1`?
PfHsp90 yeast 2: 8; tim23-1 inh: 19; SKKanGAS inh: 55*; TIM10 inh: 23; tim10-1 inh: 30; ATG4B inh: 0

How did CCOc1ccc(C(=O)NC(=S)Nc2ccc(NC(=O)CC)cc2)cc1[N+](=O)[O-] do in these assays?
PfHsp90 yeast 2: -2; tim23-1 inh: 17; SKKanGAS inh: 53*; TIM10 inh: -12; tim10-1 inh: 21; ATG4B inh: -9

Results for COc1ccc(C(=O)NCc2ccon2)cc1OC1CCN(C(C)C)CC1 ?
PfHsp90 yeast 2: 6; tim23-1 inh: 8; SKKanGAS inh: -1; TIM10 inh: 14; tim10-1 inh: 2; ATG4B inh: -4

How did Cc1nc(NCCc2ccc(S(N)(=O)=O)cc2)c2c3c(sc2n1)CCC3 do in these assays?
PfHsp90 yeast 2: -3; tim23-1 inh: -6; SKKanGAS inh: -9; TIM10 inh: 9; tim10-1 inh: 5; ATG4B inh: 5

What do the screens show for `O=C(c1cc(-c2cccs2)on1)N1CCOCC1`?
PfHsp90 yeast 2: 5; tim23-1 inh: 8; SKKanGAS inh: -1; TIM10 inh: 10; tim10-1 inh: 4; ATG4B inh: 9

Results for COc1ccc(-c2nc3nc(C)c(Cc4ccccc4)c(=O)n3[nH]2)cc1 ?
tim23-1 inh: -5; SKKanGAS inh: 24; TIM10 inh: -17; tim10-1 inh: -14; ATG4B inh: 2

How did Cc1cc(C(=O)Nc2nc(-c3ccccn3)cs2)ccc1[N+](=O)[O-] do in these assays?
PfHsp90 yeast 2: 36; tim23-1 inh: -22; SKKanGAS inh: 91*; TIM10 inh: 12; tim10-1 inh: -2; ATG4B inh: -3

How did O=C(CNc1ccccc1)N/N=C/c1c(O)ccc2ccccc12 do in these assays?
PfHsp90 yeast 2: -14; tim23-1 inh: 27; SKKanGAS inh: 101*; TIM10 inh: 33; tim10-1 inh: 28; ATG4B inh: -27
